Screening results from PubChem BioAssay.
USP17 inh = inhibitors of human USP17 deubiquitinase; purified USP17, Ub-rhodamine cleavage fluorescence, 3 h; A8MUK1; hit rate 6.5% among 47,000; inhibition, % at 50 µM
USP30 block = inhibitors of human USP30 deubiquitinase; purified USP30, Ub-rhodamine cleavage fluorescence; inhibition, % at 25 µM; hit rate 5.3% among 47,000; Q70CQ3
USP28 inh = blocks human USP28 ubiquitin-rhodamine cleavage; purified USP28, Ub-rhodamine cleavage fluorescence, 30 min; inhibition, % at 25 µM; hit rate 3% among 47,000
OTUD3 inh = inhibitors of human OTUD3 deubiquitinase | hit rate 0.7% among 47,000 | AID 1645858 | inhibition, % at 25 µM | purified OTUD3, Ub-rhodamine fluorescence, 2 h
Target sequence (Q5T2D3 whole entry, looked up): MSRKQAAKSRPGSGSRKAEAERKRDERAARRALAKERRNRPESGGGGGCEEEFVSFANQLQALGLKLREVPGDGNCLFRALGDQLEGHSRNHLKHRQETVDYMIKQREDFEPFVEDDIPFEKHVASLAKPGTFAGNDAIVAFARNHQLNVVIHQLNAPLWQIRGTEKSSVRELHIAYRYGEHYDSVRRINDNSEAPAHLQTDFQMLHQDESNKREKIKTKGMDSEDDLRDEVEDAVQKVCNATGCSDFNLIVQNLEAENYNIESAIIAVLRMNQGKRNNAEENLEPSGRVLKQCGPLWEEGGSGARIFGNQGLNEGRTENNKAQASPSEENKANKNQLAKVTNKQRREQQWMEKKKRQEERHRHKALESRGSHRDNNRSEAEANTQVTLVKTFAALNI
* marks the source's active call; other numbers are inactive results; i = inactive; / = not tested or not shown. Hits are enriched below; roughly 12% of the tested compounds scored in any of these assays. Cut-off read from the data, not from the text of the source: active = inhibition above about 30%; inactive = the rest.

SMILES	USP17 inh	USP30 block	USP28 inh	OTUD3 inh
Cn1c(CCNC(=O)c2ccco2)nc2cc([N+](=O)[O-])ccc21	-4	27	12	16
COc1ccc(C(=O)O)cc1S(=O)(=O)N(CCc1ccccc1)Cc1ccccc1	13	39*	20	15
Cc1cnc(NC(=O)Cn2cnc3ccccc3c2=O)s1	40*	-2	-7	-4
O=C(N[C@@H]1C[C@@H](Oc2ccccc2)[C@H](O)[C@H]1O)c1ccccc1F	-4	-7	-10	-2
O=C(CCc1ccc2[nH]ccc2c1)NC1CCCC1	10	-7	-2	0
COc1cccc(-c2ccnc3[nH]c(=O)[nH]c(=O)c23)c1	74*	63*	18	1
COc1ccc(-c2cc3c(=O)n(CC(=O)NCCN4CCCC4)ncn3n2)cc1	43*	34*	18	9
COc1ccc(CC(=O)N2CCN(S(=O)(=O)c3ccc4c(c3)OCCCO4)CC2)cc1	-9	-10	-6	-6
Cc1nccc(C(=O)N2CCCC(c3ncc(Cc4ccccc4)o3)C2)n1 (stereo unspecified)	18	15	12	15
Cc1ccc(Cl)cc1NC(=O)Cn1c(=O)n(CCC(=O)NCc2ccco2)c(=O)c2ccccc21	15	32*	15	15
O=C(Nc1nccs1)C1c2ccccc2C(=O)N(c2ccccc2)C12CCCCC2 (stereo unspecified)	34*	-8	-10	-3
O=C(NCc1ccc(F)cc1)Nc1cccc2ccccc12	40*	40*	17	19
CC1Oc2ccccc2C(=O)N(CC(=O)c2ccc3c(c2)OCCO3)C1=O (stereo unspecified)	13	23	31*	13
COc1ccccc1OC(C)C(=O)Nc1ccc2nsnc2c1 (stereo unspecified)	32*	25	22	17
Cc1nn(-c2ccccc2)c2c1c(C)c(CCC(=O)NCc1ccc(F)cc1)c(=O)n2C	37*	21	0	7
Cc1cc(NS(=O)(=O)c2ccc(NC(=O)COc3ccccc3F)cc2)no1	10	/	/	10
COc1cccc(NC(=O)CCc2c(C)nc3c(c2C)c(=O)n(C)c(=O)n3C)c1	14	35*	37*	5
COc1ccc(NC(=O)CS(=O)(=O)c2[nH]c(-c3ccc(C)cc3)nc2-c2ccccc2)cc1Cl	21	60*	9	-5
CCN1CCCC1CN(Cc1cc2cc(OC)ccc2[nH]c1=O)C(=O)Nc1ccccc1Cl (stereo unspecified)	49*	-54	-30	-16
CCc1ccc(NC(=O)Cn2c(C)cc(=O)n3nc(C(F)(F)F)nc23)cc1	4	3	-3	-2
O=C(Nc1cccc(F)c1)c1ncoc1-c1ccco1	54*	-20	17	13
CNC(=O)c1[nH]c(C2CCC(CNC(=O)c3ccccn3)CC2)nc1-c1ccc(OC)cc1 (stereo unspecified)	7	17	10	6
Cc1c(-c2noc(-c3ccccc3)n2)nnn1Cc1cccc(F)c1	10	10	0	11
CC(C)(C)C(=O)[C@@H]1[C@@H](C(=O)c2ccc3c(c2)OCO3)[C@@]2(C(=O)Nc3ccccc32)[C@H]2c3ccccc3C=CN12	82*	-67	31*	1
CN1CCCC12CCCN(C(=O)CNC(=O)OCc1ccccc1)C2 (stereo unspecified)	-20	1	4	2
SMILES	USP17 inh	USP30 block	USP28 inh	OTUD3 inh
Cc1ccc(N(C)S(=O)(=O)C2CCS(=O)(=O)C2)cc1 (stereo unspecified)	14	31*	18	13
CCCn1c(=O)[nH]c2nc(N3CCCCC3)sc2c1=O	33*	-25	-4	8
CC(=O)O[C@@H]1/C=C(/C)[C@H](OC(=O)c2ccc(O)cc2)C/C=C(/C)CCCC1(C)C	31*	15	6	-1
COc1ccccc1NC(=O)C1CCCN(c2cnc3nccnc3c2)C1 (stereo unspecified)	-139	-383	-110	-89
Clc1ccc(-c2noc(-c3cnccn3)n2)cc1	22	31*	14	11
CC1CCN(CCNC(=O)c2nn(-c3ccccc3)c3c(=O)n(C)cnc23)CC1	-98	-296	-86	-79
CCc1nc(=O)c2ccccc2n1C1=CCN(C(=O)c2c(C)noc2C)CC1	10	0	2	-1
CC(=O)c1cccc(NC(=O)COC(=O)c2sc3cc(F)ccc3c2Cl)c1	5	10	5	0
COc1ccc(NC(=O)CC(=O)c2ccc([N+](=O)[O-])cc2)cc1S(=O)(=O)Nc1ccc(Br)cc1	34*	60*	42*	23
COc1cccc(-c2noc(Cn3cnc4c(nnn4Cc4ccc(F)cc4)c3=O)n2)c1	0	0	21	13
COc1ccc(C2C3=C(CC(C)(C)CC3=O)Nc3ccccc3N2C(=O)c2ccccc2)cc1 (stereo unspecified)	35*	-5	-7	0
COc1ccc(C(=O)N(c2ccc(F)cc2)c2nc3ccccc3s2)c(OC)c1	-27	-36	2	-5
CC1CS(=O)(=O)N(c2ccc(C(=O)NCCc3ccc(Cl)cc3)cc2)C1=O (stereo unspecified)	2	0	-2	-5
Fc1ccc(-c2noc(-c3nnc(NCc4cccnc4)c4ccccc34)n2)cc1	75*	-3	-8	-2
Cc1ccc(C)c(NC(=O)CCc2c(C)nn(-c3cc(N(C)C)ncn3)c2C)c1	17	31*	0	4
COc1ccc(Nc2nc3c(S(=O)(=O)c4ccc(C(C)C)cc4)nnn3c3ccccc23)cc1	24	32*	10	6
COC(=O)c1cn(CC(=O)NCCOc2ccc(Cl)cc2)c2ccccc12	27	44*	13	15
O=S(=O)(c1ccccc1Cl)N1CCN(CCOc2ccccc2)CC1	0	-10	-4	-1
Cn1cc(C(=O)N2CCCCC2c2nnc(-c3nccc4ccccc34)o2)cn1 (stereo unspecified)	-14	-16	-9	-8
COc1ccc(N2CCn3c(SCC(=O)Nc4cc(C)cc(C)c4)nnc32)cc1	/	35*	-6	-3
COc1ccc2[nH]c3c(=O)n(Cc4cccnc4)cnc3c2c1	45*	24	9	-1
O=C(Nc1c(C(=O)N2CCN(c3ccccc3)CC2)[nH]c2ccccc12)c1ccc(Cl)cc1	-13	1	-18	-3
Cc1ccc(NC(=O)CCc2nc(CSc3nnc(-c4ccccc4)o3)no2)cc1	6	15	4	4
Cc1ccc2c(c1)ncc1c(-c3ccccc3)nn(-c3ccc(F)cc3)c12	3	0	-2	0
O=C(Nc1cccnc1)c1ncn2c1CN(CC1CC1)S(=O)(=O)c1ccccc1-2	-7	6	6	4
O=C(NC(Cc1ccccc1)c1ccccc1)c1cccc(-n2cnnn2)c1 (stereo unspecified)	1	27	-1	1
O=C(CC1C(=O)Nc2nc(-c3ccccc3)nn21)Nc1ccccc1 (stereo unspecified)	2	-8	-9	0
O=C(CC1C(=O)Nc2nc3ccccc3n21)Nc1cccc2ccccc12 (stereo unspecified)	17	46*	20	26
O=C(Cc1ccccc1[N+](=O)[O-])Nc1cnn(Cc2ccc(F)cc2)c1	-28	32*	-9	1
